# Reference: the supplement of paper PMC6555819
# Legend:
# Experiment in all cases: PBM binding z-score (relative to random genomic background probes); higher = stronger binding; sequences stand for … in GC…GCGATTGACAGCGTAGAATGAAGG
# [1] = system: FXR:RXRa (NR concentration 270 nM, RXRa partner concentration 90 nM)
# Summary of the method: (§1)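 Binding buffer was PBS pH 7.4 with 2% milk, 0.02% Triton X-100, 1 mM DTT, 0.2 mg/mL BSA and 0.4 mg/ml salmon testes DNA. In it, ligand-free nuclear receptor dimers were incubated 1 h on custom Agilent 4×180K protein-binding microarrays carrying double-stranded probes. Antibodies against each partner (one per run) detected binding, and z-scores were calculated against random background probes after regression normalization of scanned fluorescence.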
# [2] = system: LXRa:RXRa (NR concentration 270 nM, RXRa partner concentration 90 nM)
# Summary of the method: as §1
# [3] = system: LXRa homodimer (NR concentration 270 nM)
# Summary of the method: as §1
# [4] = system: LXRb:RXRa (NR concentration 270 nM, RXRa partner concentration 90 nM)
# Summary of the method: as §1
# [5] = system: LXRb homodimer (NR concentration 270 nM)
# Summary of the method: as §1
# [6] = system: PPARa:RXRa (NR concentration 270 nM, RXRa partner concentration 90 nM)
# Summary of the method: as §1
# [7] = system: PPARg:RXRa (NR concentration 180 nM, RXRa partner concentration 90 nM)
# Summary of the method: as §1
# [8] = system: PPARg:RXRa 270nM:90nM, anti-RXR (NR concentration 270 nM, RXRa partner concentration 90 nM)
# Summary of the method: as §1
# [9] = system: PPARg:RXRa 30nM:10nM, anti-RXR (NR concentration 30 nM, RXRa partner concentration 10 nM)
# Summary of the method: as §1
# [10] = system: PPARg:RXRa 90nM:30nM, anti-RXR (NR concentration 90 nM, RXRa partner concentration 30 nM)
# Summary of the method: as §1
# [11] = system: PPARg:RXRa DBDmut IVT, anti-RXR (DBD mutation: RXRa K156A/R161A, NR concentration 270 nM, RXRa partner concentration 90 nM)
# Summary of the method: as §1
# [12] = system: PPARg:RXRa IVT, anti-PPARg (NR concentration 270 nM, RXRa partner concentration 90 nM)
# Summary of the method: as §1
# [13] = system: PPARg DBDmut:RXRa IVT, anti-PPARg (DBD mutation: PPARg1 K132A/R137A, NR concentration 270 nM, RXRa partner concentration 90 nM)
# Summary of the method: as §1
# [14] = system: PPARg DBDmut IVT, anti-PPARg (DBD mutation: PPARg1 K132A/R137A, NR concentration 270 nM)
# Summary of the method: as §1
# [15] = system: PPARg homodimer (NR concentration 180 nM)
# Summary of the method: as §1
# [16] = system: PXR:RXRa (NR concentration 270 nM, RXRa partner concentration 90 nM)
# Summary of the method: as §1
# [17] = system: PXR homodimer (NR concentration 270 nM)
# Summary of the method: as §1
# [18] = system: RARa:RXR (NR concentration 270 nM, RXRa partner concentration 90 nM)
# Summary of the method: as §1
# [19] = system: RARa homodimer (NR concentration 270 nM)
# Summary of the method: as §1
# [20] = system: RARb:RXRa (NR concentration 270 nM, RXRa partner concentration 90 nM)
# Summary of the method: as §1
Sequence,PBM binding z-score [1],PBM binding z-score [2],PBM binding z-score [3],PBM binding z-score [4],PBM binding z-score [5],PBM binding z-score [6],PBM binding z-score [7],PBM binding z-score [8],PBM binding z-score [9],PBM binding z-score [10],PBM binding z-score [11],PBM binding z-score [12],PBM binding z-score [13],PBM binding z-score [14],PBM binding z-score [15],PBM binding z-score [16],PBM binding z-score [17],PBM binding z-score [18],PBM binding z-score [19],PBM binding z-score [20]
CCAGACAGGTGAGAAGGTAACTAAGCCTCGATTA,-0.00461,0.0397,-0.256,-0.0609,-0.426,0.532,0.439,0.258,-0.00796,-0.013,0.948,0.601,-0.627,-0.192,0.387,-0.327,0.346,-0.102,0.36,0.585
GCATACAGGTGAAACGCAGGTAACTCAGGGTGGC,-0.0721,0.132,-0.487,-0.143,-0.74,1.35,1.04,0.609,-0.12,0.232,3.57,1.78,-0.446,-0.192,-0.115,-0.254,-0.513,0.243,-0.373,0.744
ATCGAAAGGTCGAGGTGAGTAGAGAGAAAGGGAA,4.27,3.47,0.0492,2.46,0.462,4.49,3.29,3.59,1.45,2.36,0.416,2.34,1.55,0.427,1.76,2.19,0.327,3.31,1.21,4.11
ATCGAAAGGTCGACGAGATGAGTATACACCGTTT,3.66,2.9,0.0102,2.41,0.483,4.04,2.7,2.66,1.14,1.85,0.534,1.36,1.43,1.08,1.2,2.24,0.2,2.77,0.514,3.79
TCTTGTAGATCAGCAGGTTAAGAAGGCTGGCCAA,0.433,0.344,-0.0872,0.367,-0.714,0.674,-0.387,1.6,2.59,2.41,1.84,0.182,-0.501,-0.862,0.413,0.183,-0.311,0.64,-0.641,0.214
AGAACGAGGGCCATGAGTTGATAGCACGGGTGGC,-0.356,-0.437,-0.767,-0.687,-0.764,-0.163,0.614,-0.0464,-0.464,-0.23,0.174,0.141,-0.382,0.0603,-0.217,0.118,-0.232,-0.375,-0.362,0.632
GCTTGTAGATCAAGGTTAAAAAAGACTAAGCTAA,0.221,1.35,-0.113,0.828,-0.501,1.84,1.19,2.38,0.522,1.79,1.05,1.23,0.281,0.272,0.282,0.574,-0.0589,1.15,0.0785,0.688
CCTGCTAGGTCAATGGTCAGCTGAAGCAGCTCGC,3.06,2.17,-0.221,1.45,-0.203,3.22,4.4,5.35,2.69,4.92,4.48,4.13,0.258,-0.168,1.14,0.872,-0.578,1.71,-0.46,3.85
CGTCCAAGGTCAGCAGGTCAGTGTAAGCGACGTG,5.5,4.05,0.506,3.05,-0.03,4.91,4.14,4.68,1.12,3.01,2.97,3.67,-0.32,-0.582,2.97,3.74,0.447,5.09,1.36,5.35
CTAACTAGGTCAAAGGTCAAAGTCGAGCCAACCA,8.53,7.32,5.19,7.21,2.96,7.74,14,11.2,13.1,13.2,9.01,9.15,2.95,1.6,4.42,7.03,1.84,8.76,2.8,5.8
CCTAGCAGGCCAGGATCACTCAAGCATTTCGCTT,-0.0228,-0.302,-0.315,-0.395,-0.796,-0.414,-0.143,-0.455,-0.969,-0.909,0.271,-0.507,-1.72,-1.21,-0.29,-0.547,-0.646,-0.792,-0.0748,-0.149
ATATGTAGATTAAGGGTCATTCAGGTTGGTTCGC,3.93,4.24,3.27,3.96,1.38,4.74,6.74,6.77,6.28,7.43,1.15,3.34,1.32,1.38,3.29,4.89,2.6,4.45,2.24,2.88
TCTGCTGGGTCAGTTGGTCAGCTAACGAGCTGCC,0.384,-0.0859,-1.01,0.206,0.206,1.4,0.0356,1.6,1.09,1.19,2.22,2.74,0.569,-0.161,-0.167,0.0304,-0.922,0.33,-0.731,3.19
ACTCGGAGGACTAAGGTCAGAGCTACGCCAGTGA,1.93,1.78,0.464,1.49,-0.00791,2.52,1.93,2.96,0.578,2.41,-0.123,0.778,-0.0206,-0.832,1.27,1.8,0.241,2.92,-0.326,2.88
